# Data: PubChem BioAssay
# The source made the active and inactive calls. How the calls were made is not given here.
# Molecular target: Pantothenate synthetase (Mycobacterium tuberculosis (strain ATCC 25618 / H37Rv)) (UniProt P9WIL5)
# Experiment: Recombinant Mtb pantothenate synthetase (PanC) inhibitors, coupled enzyme, confirmatory (AID 375);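 further: 0% = full reaction with vehicle and 100% = no enzyme background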
# Conditions: coupled enzyme assay; at 10 µM, hits give high values
# Pantothenate synthetase (Mycobacterium tuberculosis (strain ATCC 25618 / H37Rv)), sequence (P9WIL5 whole entry, looked up): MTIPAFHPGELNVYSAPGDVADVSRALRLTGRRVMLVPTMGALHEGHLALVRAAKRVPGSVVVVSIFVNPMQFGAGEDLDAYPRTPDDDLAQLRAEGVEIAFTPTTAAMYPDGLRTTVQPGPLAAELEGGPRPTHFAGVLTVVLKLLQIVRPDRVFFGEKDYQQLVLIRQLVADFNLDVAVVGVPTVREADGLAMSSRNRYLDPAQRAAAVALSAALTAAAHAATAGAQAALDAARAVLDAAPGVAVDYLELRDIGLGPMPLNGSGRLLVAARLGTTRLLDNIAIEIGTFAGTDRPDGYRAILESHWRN
row,SMILES,inhibition
1,O=C(CSc1nc2ccc(Cl)cc2[nH]1)NCc1ccco1,0% (inactive)
2,CN(C(=O)Cn1c(=O)n(CCCCC(=O)NC2CCCC2)c(=O)c2ccccc21)C1CCCCC1,0% (inactive)
3,COCCN(CCOC)C(=O)c1sc2nc(-c3ccccc3)cn2c1C,0% (inactive)
4,O=C(Oc1ccc2ccc(OC(=O)N3CCOCC3)cc2c1)N1CCOCC1,0% (inactive)
5,COc1ccccc1N1CCN(C/C(O)=C(\C#N)c2nc(-c3ccccc3)cs2)CC1,2% (inactive)
6,Cc1ccc(NC(=O)CN(C)S(=O)(=O)c2cccc3nsnc23)cc1Cl,1% (inactive)
7,CCN1C(=O)C2(C(C#N)=C(N)Oc3n[nH]c(C(C)C)c32)c2ccccc21 (stereo not given),1% (inactive)
8,Nc1ncnc2c1ncn2[C@@H]1O[C@H](CO)[C@@H](O)[C@H]1O,0% (inactive)
9,CCOc1ccccc1NC(=O)N1CCCC1C(=O)Nc1nnc(CC)s1 (stereo not given),0% (inactive)
10,COc1ccc(OCC(=O)N2CC3(C)CC2CC(C)(C)C3)cc1 (stereo not given),0% (inactive)
11,Cc1nc(SCc2ccc(Br)cc2)[nH]c(=O)c1C,0% (inactive)
12,CC(=O)C1=C(O)C(=O)N(Cc2cccnc2)C1c1ccccc1 (stereo not given),3% (inactive)
13,Cn1c(SCC(N)=O)nnc1C1CCN(C(=O)NCc2ccccc2)CC1,0% (inactive)
14,CCC(=O)Oc1ccc(C/C(=N\O)c2ccc(O)cc2O)o1,0% (inactive)
15,CCOC(=O)N1CCN(c2c(N3CCc4ccccc4C3)c(=O)c2=O)CC1,0% (inactive)
16,COC(=O)CN(c1ccc(OC)cc1)S(=O)(=O)c1ccc(OC)c(OC)c1,0% (inactive)
17,CCOC(=O)c1sc2nc(NC(=O)C(C)(C)C)sc2c1C,8% (inactive)
18,COc1ccc(C/C(N)=N/n2cnnc2)cc1Cl,0% (inactive)
19,Cc1cc(NC(=O)CN2CCC(O)(c3cccc(F)c3)CC2)no1,0% (inactive)
20,O=C(NC1CCS(=O)(=O)C1)c1c(NC(=O)C2COc3ccccc3O2)sc2c1CCCC2 (stereo not given),0% (inactive)

row,SMILES,inhibition
1,O=C(OCC(=O)c1ccccc1Br)c1ccccn1,3% (inactive)
2,CC(C)c1nnc(NC(=O)Cc2cccs2)s1,0% (inactive)
3,COc1ccc(N2CCC(CNS(=O)(=O)c3cccc(C(F)(F)F)c3)C2)cc1 (stereo not given),5% (inactive)
4,O=C1CSC(c2cn(-c3ccccc3)nc2-c2ccccc2)N1Cc1ccco1 (stereo not given),4% (inactive)
5,Cc1ccc(Cn2c(SCC(C)C)nc3c2c(=O)n(C)c(=O)n3C)cc1,3% (inactive)
6,O=c1[nH]c(SCc2ccc(F)cc2)nc2c1cnn2-c1ccc(F)cc1,0% (inactive)
7,CCN(CC)C(c1ccc(C)cc1)c1nnnn1C1CCCCC1 (stereo not given),0% (inactive)
8,NC(=O)c1ccccc1NC(=O)CCCN1C(=O)CCC1=O,10% (inactive)
9,COc1ccc(N2CC(C(=O)Nc3ccc(F)cc3F)CC2=O)cc1 (stereo not given),1% (inactive)
10,C(=N\n1cnnc1)/c1cccc(OCCOc2ccccc2)c1,0% (inactive)
11,O=C(CCC(=O)N1CCc2ccccc2C1)N1CCN(S(=O)(=O)c2ccccc2)CC1,0% (inactive)
12,CC(=O)c1ccc(OCC(O)CN2CCN(CCO)CC2)cc1 (stereo not given),4% (inactive)
13,CCC(C)(C)n1nnnc1C(c1cc2cc(OC)ccc2[nH]c1=O)N1CCc2ccccc21 (stereo not given),0% (inactive)
14,COc1cc(NS(=O)(=O)N2CCCC2)cc(OC)c1OC,0% (inactive)
15,CN(C)c1ccc2c(c1)OC(N)=C(C#N)C2c1cccc(F)c1 (stereo not given),0% (inactive)
16,COc1ccc(NC(=O)N2CCN(c3nc(-c4cccc(OC)c4)cs3)CC2)cc1,0% (inactive)
17,COc1ccc(-c2noc(CN3CCC(Cc4ccccc4)CC3)n2)cc1,0% (inactive)
18,CC(=O)c1ccc(NC(=O)c2cc(CC(C)C)on2)cc1,0% (inactive)
19,O=C1c2ccccc2NC2CCCCCN12 (stereo not given),0% (inactive)
20,c1ccc(-n2ncc3c(N4CCCCC4)ncnc32)cc1,0% (inactive)
